TDP-43 yeast inh = inhibitors of TDP-43 toxicity in yeast | TDP-43 expressing yeast growth rescue, BacTiter-Glo, 24 h | hit rate 1.8% among 410,000 | Potency, µM (highest dose often 46.1 µM), hits mostly activators; further: nearly all actives have a fitted effect of over 50% in size
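Yeast expressing TDP-43 (pregrown in raffinose, seeded at OD600=0.02 in galactose medium) exposed to compounds 24 hr at 30 deg C. Growth read by BacTiter-Glo luminescence; rescue of toxicity appears as increased signal.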
Abeta rescue = A-beta toxicity reversal in yeast; hit rate 0.063% among 410,000; yeast expressing A-beta42, growth rescue, OD600, 48 h; response scale: 0% DMSO, 100% iron-clioquinol control; Potency, µM (top dose mostly 46.1 µM), usual class: activators; further: nearly all actives have a fitted effect of over 55% in size
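Growth rescue measured by 600 nm absorbance after 48 h yeast culture at 30 C with compound. Values normalized between DMSO and an equimolar ferric chloride plus clioquinol control.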
aSyn yeast inh = rescues yeast growth from alpha-synuclein toxicity; Yeast expressing alpha-synuclein, growth rescue, BacTiter-Glo, 24 h; Potency, µM (series often up to 46.1 µM), usual class: activators; hit rate 0.14% among 370,000; further: nearly all actives have a fitted effect of over 65% in size
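Rescue of yeast growth: cells expressing toxic alpha-synuclein, induced in galactose at OD600 0.02, incubated with compound 24 h at 30 C. ATP luminescence quantified growth; inhibitors of toxicity appear as activators.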
FUS yeast rescue = suppressors of FUS proteinopathy in yeast; S. cerevisiae FUS-expressing, growth rescue, OD600, 24 h; Potency, µM (titrated, usually from 76.6 µM), most hits filed as activators; hit rate 0.24% among 390,000; AID 1347120; further: nearly all actives have a fitted effect of over 55% in size
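Yeast expressing FUS under galactose induction, OD 0.005 in 2% galactose medium; compounds in a dilution series, 24 h at 30C. Growth rescue by absorbance at 600 nm; CP55940 positive control, DMSO negative.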
Hits are given with their value; - = inactive; ? = inconclusive; . = no result given; [ ] = another dose, or the depositor's remark. An excerpt weighted towards active compounds, which were near 2.1% of everything screened. The call rests on the fitted dose curve; in most records, active means well fitted curve in the direction sought with a large enough effect; inconclusive means small, poorly fitted or top-dose-only effect, or another doubt; inactive means no such curve, though single readings can be large; an effect the other way counts as inactive or inconclusive.

SMILES	TDP-43 yeast inh	Abeta rescue	aSyn yeast inh	FUS yeast rescue
COc1ccccc1C1=CC(=O)C[C@H](c2ccc3c(c2)OCO3)C1	?	-	-	-
O=C(Nc1ccccc1)OCCN1C(=O)CCC12CCC(c1ccc(Cl)cc1)CC2 (stereo not given)	.	.	.	-
CC(C)c1ccc(C2=CC(c3ccc(C(C)C)cc3)n3nnnc3N2)cc1 (stereo not given)	-	-	.	-
OC(c1ccccc1)c1nc(-c2ccc(Cl)cc2)cs1 (stereo not given)	35µM	-	?	-
COc1ccccc1C(=O)n1ccc2ccc(-c3ccc4ccn(Cc5ccccc5)c4c3)cc21	.	.	.	-
COc1cc(OC)c(NC(=O)C(NS(=O)(=O)c2cccc3nsnc23)c2ccccc2)cc1Cl (stereo not given)	-	-	.	22µM
C=CCn1c(SCc2ccc(C#N)cc2)nnc1-c1ccco1	.	.	.	-
COc1cccc(-c2nc3c(C#N)c[nH]n3c2NC2CCCCC2)c1	-[9.22 µM]	-	.	-
O=C(Cn1ncc2c1-c1ccccc1OC2)N1CCN(c2ccccc2F)CC1	-	-	.	-
O=C(Nc1nc(-c2cccs2)c(-c2cccs2)s1)C1CCCC1	14µM	-	-	.
CC1C2CCC(C2)C1OC(=O)c1ccccc1C(=O)O (stereo not given)	-	-	-	-
COC(=O)C1=C(C)Nc2nc(-c3ccccc3)nn2C1c1ccc(C)o1 (stereo not given)	-	11.2µM	-	-
COc1ccc(-c2csc3nc[nH]c(=O)c23)cc1OC	-	-	-	-
COCC(=O)Nc1nc2ccccc2s1	-	-	-	-
Cc1oc2ccc(O)c(CN3CCCCCC3)c2c1C(=O)Nc1cccc(C(F)(F)F)c1	-	-	.	-
O=c1cc(COn2nnc3ccc(C(F)(F)F)cc32)nc2sccn12	10µM	-	-	-
COc1ccc(-c2coc3c(C(=O)Nc4cccnc4)cccc23)c(C)c1	18µM	-	-	?
Cc1ccccc1NC(=O)c1ccccc1OCC(=O)Nc1ccc(Br)cc1	.	.	-	.
Nc1[nH]c(=S)[nH]c(=O)c1N=O	.	.	-	.
c1ccc2c(c1)OCC(c1nn3c(Cn4nnc5ccccc54)nnc3s1)O2 (stereo not given)	-	-	-	31.6µM
Cc1ccnc(Nc2nc(-c3ccc(O)cc3)cs2)c1	13µM	-	-	-
CC(C)C[C@H](NC(C)(C)C(=O)NC1CCCCC1)C(=O)NCC(c1ccccc1)c1ccccc1	.	.	.	-
COc1ccc(N2CCN(CCCNC(=O)CCOC(C)(C)C)CC2)cc1	.	.	.	-
COc1cccc(/C=C2\Oc3cc(OCC(=O)N4Cc5ccccc5C[C@H]4C(=O)O)ccc3C2=O)c1	-	-	-	28µM
COc1ccc(NC(=O)NC2CCN(S(=O)(=O)c3ccc(F)cc3)CC2)cc1OC	.	.	.	-
SMILES	TDP-43 yeast inh	Abeta rescue	aSyn yeast inh	FUS yeast rescue
COC(=O)[C@]12C[C@H](CC(=O)N3CCC(c4ccccc4)CC3)C(=O)N(Cc3ccc4c(c3)OCO4)C1=C[C@H](C(C)C)O[C@@H]2C1CC1	.	.	.	-
O=C(c1cccs1)N1CCN(c2ccc(Cl)cc2)CC1	?	-	-	-
COc1cccc(CNC(=O)CCSCc2ccccc2F)c1	14µM	-	-	-
CCCCSc1nc(NCc2ccco2)c2c3c(sc2n1)COC(C)(C)C3	?	-	-	-
CC(C)c1ccc(C2CC(=O)N3CN(Cc4ccco4)CSC3=C2C#N)cc1 (stereo not given)	-	-	-	-
COC(=O)c1ccc(CSc2nnc3ccc4ccccc4n23)cc1	35µM	-	.	-
O=C(OCc1cn(Cc2cc(F)cc(F)c2)nn1)N1CCOCC1	.	.	.	-
COc1ccc(-c2nc(N)ncc2Oc2ccccc2Br)c(O)c1	-	-[9.22 µM]	-	-
CC(C)CCn1c(=O)c2sccc2n2c(CCCC(=O)NC3CCC(C)CC3)nnc12 (stereo not given)	-	-	.	-
COc1ccc(NC(=O)Nc2nc3c(s2)CCCC3)cc1	14µM	-	13µM	.
Clc1cccc(N2CCN(c3c4c(nc5nncn35)CCC4)CC2)c1	18µM	-	.	-
CNC(=O)c1cc(-c2cccs2)on1	.	.	-	.
Fc1ccccc1SCc1nnc(-c2ccccc2Br)o1	22µM	-	-	-
O=C(COC(=O)CCCOc1ccc(Cl)cc1Cl)NCc1ccc(F)cc1	16µM	?	-	-
COc1cccc(OCC(=O)O/N=C(\N)c2ccc(OC)c(OC)c2)c1	11.2µM	-	-	.
CCCCNC(=O)C[C@H]1C[C@@]2(C(=O)OC)C(=C[C@H](COCc3ccccc3)O[C@@H]2C)N(CCc2ccc(OC)c(OC)c2)C1=O	.	.	.	-
Cc1cccc(C(=O)N[C@@H]2CC[C@@]34CCCN3C(=O)CCC[C@H]4[C@H]2C)c1	.	.	.	-
CC(Cl)C(=O)N1CCC(C(=O)NCC2COc3ccccc3O2)CC1 (stereo not given)	.	.	.	-
Cc1ccc(CNC(=O)Cn2c(=O)cc(-c3ccccc3)c3c(C)nn(C)c32)cc1	22µM	-	.	-
CCOc1ccc(S(=O)(=O)Nc2nc3ccccc3nc2N2CCN(C)CC2)cc1	-	-	-	-
O=C1C=C(c2cnc3ccccc3c2)C[C@@H](c2ccc3c(c2)OCO3)C1	16µM	-	-	-
Cc1ccc(NC(=S)NCc2ccccc2)cc1C	12.6µM	-	-	-
CCOC(=O)Cc1csc(NC(=O)COc2ccc(OC)cc2)n1	13µM	-	-	-
CCCCCN1CCCCC(NC(=O)C(C)(C)C)C1=O (stereo not given)	.	.	.	-
Cc1nc(N2CCCCC2)c2c(-c3cccs3)csc2n1	16µM	-	-	-
SMILES	TDP-43 yeast inh	Abeta rescue	aSyn yeast inh	FUS yeast rescue
N#Cc1ccc(Cn2ccc3ccc(-c4ccc5ccn(C(=O)c6ccccc6)c5c4)cc32)cc1	.	.	.	-
Cc1ccc(NC(=O)/C=C/C(=O)O)c([N+](=O)[O-])c1	-	-	-	-
c1ccc(C2CCC3(CC2)CCC3NCc2cccs2)cc1 (stereo not given)	.	.	.	-
Cc1nc(Sc2nnnn2-c2ccccc2)c(C#N)c(C)c1C	17.8µM	-	-	-
COc1ccc(C(C)(NC(C)=O)c2nc(-c3ccc(F)c(Cl)c3)cs2)cc1 (stereo not given)	35µM	-	-	?
COCCCNC(=S)N1CCN(c2nc(-c3ccc(Cl)cc3)cs2)CC1	13µM	?	-	-
CC(C)NC(=S)N/N=C/c1cc(Br)ccc1O	?	?	18µM	-
CCCCCCCCN1C(=O)[C@H](CC(=O)N2CCN(C(=O)C3CC3)CC2)C[C@@]2(C(=O)OC)CC(C)(C)CC=C12	-	-	-	16µM
Oc1ccc(N=Nc2ccc3c(c2)OCCO3)c2ncccc12	22.4µM	?	?	-
Cc1cc(C)cc(OCC(=O)N2CCC(c3nc4ccccc4o3)CC2)c1	22µM	-	.	-

Bioassay records as filed in PubChem.
